Sampled rows, rich in hits. Any-hit rate of the full collection: about 7.3%.
ELG1 genotoxic: genotoxicity induction in ELG1-luciferase HEK293T cells; HEK293T ELG1-luciferase reporter, luminescence, 16 h; Potency, µM (doses to about 46 µM), for inactives: at the highest dose activity change, positive = activation, usual class: activators; 330,000 compounds, 1.3% hits; AID 504466; further: % of control where 0% means no effect; nearly all actives have a fitted effect of over 60% in size
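DMSO vehicle served as control against compound-treated ELG1-luciferase HEK293T cells; exposure lasted 16 hr at 37 °C and 5% CO2, followed by ONE-Glo luminescence detection after 30 min.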
Luc counter: Kinase-Glo luciferase inhibition (counter-screen); Q27757; Kinase-Glo luciferase, ATP luminescence, 8 min; Potency, µM (top dose mostly 38.3 µM), for the others: top-dose activity change, negative = inhibition, most hits filed as inhibitors; 200,000 compounds, 0.28% hits; AID 1379; further: on the % scale 0 is the no-effect control and ±100 the full control effect; nearly all actives have a fitted effect of over 60% in size
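Inhibition of Kinase-Glo luciferase light generation was assessed at 10 uM ATP in pH 7.2 imidazole buffer, with luminescence measured after eight minutes at ambient temperature.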
SMN2 splice enh: SMN2 splice variant enhancement | 210,000 compounds, 2.8% hits | HEK293 SMN2-luciferase splicing reporter, luminescence, 30-36 h | Potency, µM (doses to about 46.1 µM), inactives show at the highest dose activity change, positive = activation, usual class: activators | AID 1458; further: % of control where 0% means no effect; nearly all actives have a fitted effect of over 55% in size
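qHTS luciferase splicing reporter: luminescence rises when SMN2 exon 7 is included in transfected HEK293 cells. Compound exposure lasted 30-36 h at 37C, with 4.5 mM final sodium butyrate as control, followed by a ONE-Glo read.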
Rab9 promoter act: Rab9 promoter activation. 320,000 compounds, 2.8% hits. AID 485297. Potency, µM (highest dose often 9.22 µM), inactives show at the highest dose activation, negative = inhibition, hits mostly activators. Huh7 Rab9 promoter-luciferase reporter, luminescence, 24 h; further: % of control where 0% means no effect; nearly all actives have a fitted effect of over 60% in size
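Cells were plated at 1500 per well in reduced-serum medium with 10% FBS and left 2 h. Compound in DMSO was then added for 24 h at 37 °C. Reporter signal was read by luminescence after 10 min with luciferase detection reagent.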
FLuc modulator: counter-screen for miR-21 project: firefly luciferase inhibitors or activators | P08659 | AID 588342 | purified FLuc, Km substrates, luminescence inhibition | Potency, µM (highest dose often 57.5 µM), inactives show at the top dose activity change, negative = inhibition, actives largely listed as inhibitors | 360,000 compounds, 6.9% hits;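 further: plate controls were vehicle for no effect and reference inhibitor for full effect; nearly all actives have a fitted effect of over 55% in size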
Target sequence (P08659 whole entry, looked up): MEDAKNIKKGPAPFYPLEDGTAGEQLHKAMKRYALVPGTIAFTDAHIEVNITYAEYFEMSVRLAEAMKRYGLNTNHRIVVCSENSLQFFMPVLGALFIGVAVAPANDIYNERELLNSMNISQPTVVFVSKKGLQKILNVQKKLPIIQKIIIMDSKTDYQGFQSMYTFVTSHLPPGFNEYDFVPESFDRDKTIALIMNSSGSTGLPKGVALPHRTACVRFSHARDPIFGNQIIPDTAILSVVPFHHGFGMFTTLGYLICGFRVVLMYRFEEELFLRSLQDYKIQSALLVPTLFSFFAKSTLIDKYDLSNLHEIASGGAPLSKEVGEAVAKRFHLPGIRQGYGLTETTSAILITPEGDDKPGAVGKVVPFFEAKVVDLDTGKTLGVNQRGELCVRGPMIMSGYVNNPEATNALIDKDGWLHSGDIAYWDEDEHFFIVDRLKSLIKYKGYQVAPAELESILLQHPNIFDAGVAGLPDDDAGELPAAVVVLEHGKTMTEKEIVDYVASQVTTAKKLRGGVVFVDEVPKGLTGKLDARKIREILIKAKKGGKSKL
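Purified P. pyralis luciferase, 10 nM final, with Km-level 10 uM D-luciferin and 10 uM ATP in 50 mM Tris acetate pH 7.5, 10 mM Mg acetate, 0.01% Tween-20, 0.05% BSA; 6-point qHTS titration about 60 µM downward; luminescence read.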
NPC1 prom act: activates the NPC1 promoter; Huh7 NPC1 promoter luciferase reporter, 24 h; Potency, µM (titrated, usually from 9.22 µM), for the others: at the highest dose activation, usual class: activators; 320,000 compounds, 2.4% hits; AID 485313; further: % of control where 0% means no effect; nearly all actives have a fitted effect of over 60% in size
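Huh7 reporter cells (NPC1 promoter driving luciferase) are dosed with compound for 24 h at 37 °C, 5% CO2; luciferase detection reagent is then added and luminescence measured after 10 min at ambient temperature.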
* = called active by the depositor; ? = inconclusive; nt = not tested or not shown; [ ] = another dose, or the depositor's remark. The call rests on the fitted dose curve; in most records, active means well fitted curve in the direction sought with a large enough effect; inconclusive means small, poorly fitted or top-dose-only effect, or another doubt; inactive means no such curve, though single readings can be large; an effect the other way counts as inactive or inconclusive. Potency means the concentration at half of the fitted maximal effect.

SMILES	ELG1 genotoxic	Luc counter	SMN2 splice enh	Rab9 promoter act	FLuc modulator	NPC1 prom act
COc1ccc(OC)c(C(=O)c2ccc(C(=O)Nc3ccc4ccccc4c3)cc2)c1	?	-1%	-52%	21%	1%	10%
O=C1C(Cl)=C(NS(=O)(=O)c2ccc([N+](=O)[O-])cc2)C(=O)c2ccccc21	-17%	nt	nt	-3%	27µM*	0%
CCOC(=O)c1sc(Nc2ccc(OCC)cc2)nc1C	7%	-1%	nt	-1%	?	-2%
Cc1ccnc(Nc2nc(-c3ccc(Cl)cc3)cs2)c1	?	nt	nt	2.8µM*	2.7µM*	2.8µM*
Cc1[nH]n(-c2ccccc2)c(=O)c1N=Nc1ccc2c(c1)OCO2	9%	-1%	18µM*	?	6µM*	?
Cc1cc(C)[n+]2[nH]c(N)c(N=Nc3ccccc3)c2n1	0%	nt	nt	7%	15µM*	9%
CC(=O)c1cccc(N(C(=O)Cn2nnc3ccccc32)C(C(=O)NCc2ccccc2)c2ccc(F)cc2)c1 (stereo unspecified)	nt	nt	-5%	nt	-6%	nt
CCN(CC)c1ccc(O)c(C=Nc2ccc(C)c(C)c2)c1	?	1%	5%	?	3.4µM*	26%
Nc1cc2nn(-c3ccccc3)nc2cc1Cl	24%	-26%	3.2µM*	19%	1.3µM*	6%
COc1cc(/C=N/NC(=O)c2cccc(NC(=O)c3ccccc3Cl)c2)ccc1O	-9%	1%	-7%	-5%	15µM*	5%
CC(C)N(Cc1cc2ccccc2[nH]c1=O)C(=O)C1CCCCC1	-2%	-2%	18%	-2%	2%	1%
Cc1cccc(NC(=O)c2oc3ccc(S(=O)(=O)N(C)C4CCCCC4)cc3c2C)c1C	nt	nt	nt	nt	-5%	nt
CCn1c(=O)cc(OCC(=O)NCc2ccc(F)cc2Cl)c2ccccc21	nt	nt	-4%	nt	-10%	nt
CCc1c(C)sc2c1CCN(C(=O)Nc1cc(C)ccc1OC)C2c1ccc(F)cc1 (stereo unspecified)	nt	nt	nt	nt	2%	nt
O=C(NCc1ccccc1)c1csc2c1CCCCC2	11%	?	-15%	8%	-5%	0%
CC1=CC(C)(C)Nc2ccc(OC(=O)c3cccnc3)cc21	7%	-1%	-7%	4%	-16%	-10%
NC(=O)C1CCN(c2nc(-c3ccccc3[N+](=O)[O-])cs2)CC1	nt	nt	nt	nt	-1%	nt
COc1c(Cl)cccc1-c1cn2ccccc2n1	4.1µM*	nt	nt	1.3µM*	0.54µM*	0.79µM*
COc1cccc(C(=O)c2cn(CC(=O)NCc3ccccc3)c3nc(C)ccc3c2=O)c1	nt	nt	nt	nt	3%	nt
Clc1cccc(Nc2nc(-c3ccncc3)cs2)c1	-2%	0%	nt	-2%	-3%	-5%
O=C(Nc1cccc(-c2nc3cc(Cl)ccc3o2)c1)C1CCCO1 (stereo unspecified)	6%	-2%	25µM*	16%	-8%[2.3 µM]	9%
CCSc1ccccc1C(=O)N1CCN(c2nc3ccccc3s2)CC1	nt	nt	nt	nt	-13%	nt
Cc1ccc(CONC(=O)c2ccccc2)cc1	?	nt	nt	?	15µM*	?
Nc1nc(NC(=O)c2cccs2)nn1-c1ccccc1	?	6%	11µM*	2.5µM*	17µM*	2.8µM*
O=C(CSc1ncc2c(n1)-c1ccccc1N(Cc1ccc(Cl)cc1)S2(=O)=O)c1ccc(Cl)cc1	nt	nt	nt	nt	-4%	nt
SMILES	ELG1 genotoxic	Luc counter	SMN2 splice enh	Rab9 promoter act	FLuc modulator	NPC1 prom act
Clc1ccc2nc(N3CCCCC3)[nH]c2c1	2.1µM*	-20%	14µM*	1.4µM*	4.8µM*	1.6µM*
Cc1cc(N/N=C/c2ccncc2)nc2ccccc12	?	1%	14µM*	2.8µM*	11µM*	?
Cc1ccc(-c2csc3ncnc(N4CCc5ccccc5C4)c23)cc1	-11%	2%	-11%	2%	-1%	0%
CCOc1cc(C(=O)O/N=C(\N)c2ccccn2)cc(OCC)c1OCC	-11%	nt	nt	4%	?	6%
O=C(Nc1ccc2c(c1)OCCO2)N1CCN(Cc2ccccc2)CC1	2%	-2%	18%	?	13µM*	?
COc1cccc(C(=O)Nc2nc3c(s2)CCCC3)c1	nt	nt	nt	nt	1.9µM*	nt
COc1cccc(/C=N/NC(=O)CNC(=O)c2cccnc2)c1O	1%	nt	nt	-12%	-1%	-6%
CC(=O)c1cccc(NC(=O)c2ccc3c(c2)N(Cc2ccc(C)cc2)CCS3)c1	nt	nt	13%	nt	3%	nt
COc1ccccc1Nc1nnc(SCC(=O)N2CCCC2=O)s1	17%	8%	-26%	-7%	9.5µM*	2%
O=C(O)CCCCn1cnc2c(=S)nc[nH]c21	nt	-8%[7.66 µM]	-6%[9.22 µM]	nt	nt	nt
Cn1c(/C=C/c2ccccc2)nc2ccccc21	?	7.1µM*	nt	?	0.13µM*	0.56µM*
CC1CCCCC12NC(=O)N(CC(=O)NC(=O)Nc1ccc3c(c1)OCCO3)C2=O (stereo unspecified)	?	-3%	13µM*	3.5µM*	11µM*	2.8µM*
CN(C)c1ccc(NC(=O)C(=O)NCCOc2ccccc2)cc1	-3%	3%	9%	15%	-2%	1%
O=C(Nc1ccc2ccccc2c1)c1ccccc1O	0.23µM*	nt	nt	3.5µM*	0.3µM*	4µM*
COc1ccc(CN2COc3ccc4c(C)cc(=O)oc4c3C2)cc1	nt	nt	nt	nt	-5%	nt
CCOC(=O)C1=C(CN2CCN(c3ccccc3)CC2)NC(=O)NC1c1ccc(C)cc1 (stereo unspecified)	nt	nt	4%	nt	-9%	nt
COc1cccc(O)c1O	nt	-4%	-28%	nt	nt	nt
Cc1ccc2nc(SCC(=O)c3ccc(O)cc3O)[nH]c2c1	?	nt	nt	3.2µM*	8.5µM*	?
Cc1ccc(Cc2nc(-c3cccnc3)no2)cc1	6%	-1%	10%	7%	?	14%
CCN(CC)C(=O)Oc1ccc2c(c1)O/C(=C\c1ccco1)C2=O	12%	nt	nt	?	3µM*	?
Cc1cc(NC(=O)CSc2ccc(-c3ccc4c(c3)OCO4)nn2)no1	?	-8%	14%	24%	12µM*	21%
COCCNc1ccc(-c2nc(-c3ccco3)no2)cc1[N+](=O)[O-]	nt	nt	nt	nt	-15%	nt
CC1N(C)c2cc(NC(=O)c3ccco3)ccc2C1(C)C (stereo unspecified)	?	-5%	16µM*	1µM*	9.5µM*	3.2µM*
Cc1ccccc1OCCNC(=O)c1ccc2ccccc2n1	21µM*	-1%	22µM*	3.2µM*	4.8µM*	?
COc1ccc(Cn2c(=O)c3cccnc3n(CC(=O)Nc3c(C)cc(C)cc3C)c2=O)cc1	nt	nt	3%	nt	-1%	nt
Nc1nc2n[nH]nc2c(=O)[nH]1	nt	-6%[17.1 µM]	-20%[20.6 µM]	nt	nt	nt
